The list is not random: actives were taken first. Their share in the collection is about 4%.
TIM10 inh: growth inhibitors of TIM10 yeast strain | S. cerevisiae TIM10 strain growth, BacTiter-Glo luminescence, 24 h | inhibition, % at 10 µM | hit rate 1.4% among 330,000;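 active = inhibition of 40% or more at the single tested concentration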;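 also: wild-type TIM10 isogenic control strain grown at permissive 25 °C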
NALP1 inh: blocks the NALP1 inflammasome reconstituted in yeast | S. cerevisiae NALP1/ASC/caspase-1 growth, X-gal OD620, 72 h | inhibition, % at 10 µM | hit rate 0.61% among 280,000 | AID 2071; in the data active = inhibition mostly above about 24%, no sharp cut-off; inactive = mostly below about 32%
tim10-1 inh: inhibits growth of tim10-1 mutant yeast. S. cerevisiae tim10-1 ts strain growth, BacTiter-Glo, 24 h. inhibition, % at 20 µM. hit rate 2.2% among 330,000;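 active = inhibition of at least 40%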;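 also: mutant grown at 25 °C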
NLRP3 yeast inh: NALP3 inhibition in yeast | hit rate 0.39% among 330,000 | Yeast reconstituted NLRP3/ASC/caspase-1, beta-gal luminescence, 24 h | inhibition, % at 10 µM;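 active = inhibition of 50% or more; inactive = inhibition below 50%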
tim23-1 inh: inhibits growth of tim23-1 mutant yeast. inhibition, % at 20 µM. S. cerevisiae tim23-1 growth, BacTiter-Glo luminescence, 24 h. hit rate 1.3% among 330,000. AID 463212;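 active = growth inhibition of the mutant yeast at or above 50%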;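 also: temperature-sensitive mutant grown at 25 °C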
NALP3 confirm: confirmation of NALP3 inhibitors in yeast. inhibition, % at 10 µM. AID 435006. shares compounds with NLRP3 yeast inh. yeast expressing human NALP3, luminescence. hit rate 81% among 1,300; in the data active = inhibition above about 48%
Casp1-ASC yeast: active in yeast caspase-1-ASC counter-screen for NALP3 inhibitors. shares compounds with NLRP3 yeast inh. yeast expressing Caspase-1-ASC, luminescence counter screen. inhibition, % at 10 µM. hit rate 66% among 1,000. AID 488784
NALP3 yeast rt: yeast NALP3 inhibition, confirmed on retest. shares compounds with NLRP3 yeast inh. yeast expressing human NALP3, luminescence read-out. inhibition, % at 10 µM. hit rate 53% among 1,000
tim10-1 conf: tim10-1 yeast growth inhibition, confirmed | inhibition, % at 20 µM | S. cerevisiae tim10-1 ts strain growth, BacTiter-Glo, 24 h | shares compounds with tim10-1 inh | hit rate 56% among 7,400;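 active = inhibition of yeast growth at or above a set limit in either of two repeat tests at 20 µM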;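 also: tim10-1 mutant grown at permissive 25 °C to find synthetic lethal compounds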
TIM10 conf: TIM10 yeast growth inhibition, confirmed | shares compounds with TIM10 inh | S. cerevisiae tim10 strain growth, BacTiter-Glo luminescence, 24 h | inhibition, % at 10 µM | hit rate 63% among 4,600;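 active = inhibition of yeast growth at or above a set limit in either of two replicates at 10 µM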; also: this counterscreen used the strain with wild-type TIM10
tim23-1 conf: confirmation of tim23-1 mutant yeast growth inhibitors. shares compounds with tim23-1 inh. S. cerevisiae tim23-1 growth, BacTiter-Glo luminescence, 24 h. inhibition, % at 20 µM. hit rate 83% among 4,400. AID 463218;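 active = inhibition above about 39% in either of two replicate wells at 20 µM, limit read from the data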;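 also: temperature-sensitive tim23-1 mutant grown at 25 °C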
Large screens that a line does not name were inactive (follow-up assays come after a bar, where shown). Rule as the data show it, unless noted: active = inhibition above about 50%; inactive = the rest.

CC1(C)C(=O)CC[C@@]2(C)C1=CCC1C2CC[C@]2(C)C(=O)CCC12 (stereo partly specified)	NLRP3 yeast inh 58.8 (no result: NALP1 inh) | NALP3 confirm 47.7
C[N+](C)(N)CCOC(=O)C(O)(c1ccccc1)C1CCCCC1 (stereo unspecified)	none (no result: NALP1 inh)
CCc1c(-c2ccccc2)nc2ccccc2c1C(=O)N1CCC2(CC1)OCCO2	none
COc1ccc(-n2c(/C=C/c3ccc4c(c3)OCO4)nc3ccccc3c2=O)cc1	tim23-1 inh 50 | tim23-1 conf 45
C[C@]12CCC3C(CC[C@H]4C[C@@H](O)[C@H](O)C[C@]34C)C1CC[C@@H]2O (stereo partly specified)	NLRP3 yeast inh 55.2 (no result: NALP1 inh) | NALP3 confirm 60.1
C[C@]12CC[C@@H](O)C[C@H]1CC[C@@H]1[C@@H]2CC[C@]2(C)C(=O)CC[C@@H]12	NLRP3 yeast inh 66.0 (no result: NALP1 inh) | NALP3 confirm 72.5 | Casp1-ASC yeast 70.5 | NALP3 yeast rt 60.4
CN1[C@H]2CC[C@@H]1C(C(=O)N1CCOCC1)=C(O)C2	none (no result: NALP1 inh)
Brc1ccc2c(c1)C(OC1CN3CCC1CC3)c1ccccc1CS2 (stereo unspecified)	NALP1 inh 57.3
CN1C(=O)/C(=C/c2cccn2-c2ccc3ccccc3c2)C(=O)NC1=S	TIM10 inh 46.0, tim10-1 inh 55.7, NLRP3 yeast inh 56.2, tim23-1 inh 65.9 | NALP3 confirm inactive | tim10-1 conf 52.7 | TIM10 conf 48.9 | tim23-1 conf 63.7
CC1CC(OC(=O)c2ccccc2)(c2ccccc2)C(C)CN1C (stereo unspecified)	NALP1 inh 33.3
C[C@@H]1C[C@@H]([C@H](O)CC2CC(=O)NC(=O)C2)C(=O)[C@@H](C)C1	TIM10 inh 67.7, NLRP3 yeast inh 96.9, tim23-1 inh 73.3 (no result: NALP1 inh) | NALP3 confirm 98.3 | Casp1-ASC yeast 99.2 | NALP3 yeast rt 97.7 | TIM10 conf 64.2 | tim23-1 conf 69.2
CCOc1cc(CNCCc2c[nH]c3ccccc23)cc(Cl)c1OCC	NALP1 inh 53.6
CCC1C=CC=CC[C@H](C)[C@@H](O)[C@](C)(O)C(=O)[C@@H](C)[C@H](O)[C@@H](C)C(=O)[C@H](C)[C@@H](O)[C@H](C)C=CC(=O)OC2[C@@H](C)C(CC1)OC1(CC[C@@H](C)C(C[C@H](C)O)O1)[C@@H]2C (stereo partly specified)	NLRP3 yeast inh 81.8 (no result: NALP1 inh) | NALP3 confirm 88.5 | Casp1-ASC yeast 56.9 | NALP3 yeast rt 72.2
COC(=O)C1=C(c2ccc(Cl)c(C(F)(F)F)c2)C[C@@H]2CC[C@H]1N2C(=O)N1CCC(C)CC1	none (no result: NALP1 inh)
COC(=O)C1=C(c2ccc(F)cc2F)C[C@@H]2CC[C@H]1N2C(=O)N1CCC(O)CC1	none (no result: NALP1 inh)
CC(=O)OC1CC[C@]2(C#N)[C@H]3CC[C@]4(C)[C@H](C5C=CC(=O)O5)CCC4(O)C3CCC2(O)C1 (stereo partly specified)	none
CCOc1ccc(-n2c(-c3cccs3)nc3ccccc3c2=O)cc1	none
COP(=O)(OC)/C(C=O)=N/Nc1ccc([N+](=O)[O-])cc1	tim23-1 inh 51.7 | tim23-1 conf 50.1
O=c1c2ccccc2nc(-c2ccccc2Cl)n1-c1cccc(O)c1	none
O=C(COC(=O)Cc1ccccc1)NC(=O)NC1CCCCC1	none (no result: NALP1 inh)
C[C@]12CCC3C(CC[C@H]4C[C@@H](O)CC[C@]34C)C1C[C@@H](O)C2=O (stereo partly specified)	none (no result: NALP1 inh)
C[C@H]1CC[C@@]2(C)[C@@H](CC[C@@H]3[C@@H]2CC[C@]2(C)[C@@H](O)CC[C@@H]32)C1	none (no result: NALP1 inh)
C[C@]12CC[C@@H](O)C[C@@H]1CC[C@@H]1[C@@H]2CC[C@]2(C)[C@@H](O)CC[C@@H]12	NLRP3 yeast inh 53.2 | NALP3 confirm 66.3 | Casp1-ASC yeast 56.5 | NALP3 yeast rt inactive
C[C@]12CCC3C(CC[C@H]4C[C@@H](O)CC[C@]34C)C1CC[C@@]2(O)C(F)(F)F (stereo partly specified)	NLRP3 yeast inh 55.5 (no result: NALP1 inh) | NALP3 confirm 54.8
C[C@]12CCC3C(CC[C@@H]4C[C@H](O)CC[C@]34C)C1CCC2=O (stereo partly specified)	NLRP3 yeast inh 73.2 (no result: NALP1 inh) | NALP3 confirm 72.0 | Casp1-ASC yeast 72.2 | NALP3 yeast rt 51.5
C[C@H](NC(=O)CCC(=O)N1C[C@H]2C[C@H](C1)c1cccc(=O)n1C2)c1ccccc1	none
C[C@]12C[C@@H](O)[C@H](O)CC1=CCC1C2CC[C@]2(C)C(=O)CCC12 (stereo partly specified)	none (no result: NALP1 inh)
Cc1ccc(-c2nn(Cc3ccccc3)cc2C(=O)O)cc1	none (no result: NALP1 inh)
C[C@]12CCC3[C@@H](CC[C@H]4C[C@@H](O)CC[C@]34C)C1CCC2=O (stereo partly specified)	NLRP3 yeast inh 59.1 | NALP3 confirm 70.8
CC1C2Cc3ccc(O)cc3[C@]1(C)CCN2CCc1ccccc1 (stereo partly specified)	none (no result: NALP1 inh)
C[CH2][Hg][S]c1ccccc1C(=O)O	NLRP3 yeast inh 97.6 (no result: NALP1 inh) | NALP3 confirm 99.4 | Casp1-ASC yeast 99.6 | NALP3 yeast rt 98.7
COc1ccccc1NC(=O)c1cn(CCC#N)nc1-c1cccc(Cl)c1	none
C[C@]12CCC(=O)C[C@@H]1CC[C@@H]1[C@@H]2CC[C@@]2(C)[C@H]1CC[C@]2(C)O	none (no result: TIM10 inh, tim10-1 inh, NLRP3 yeast inh, tim23-1 inh)
COc1ccc(C2=NS(=O)(=O)N(C)C(C(=O)N3CCC4(CC3)OCCO4)=C2)cc1OC	none
CCN(CC)C(=O)c1ccc(NC(=O)CN2CCc3cc(OC)c(OC)cc3C2)cc1	none
